Results on 7 molecules are retold here after PubChem BioAssay AID2476 (The Scripps Research Institute Molecular Screening Center, 2010).

The structures appear in SMILES notation. A number with no mark means an inactive call. How the calls were made is not given here.

A short description of the assay: fluorescent intercalator displacement from DNA, late-stage follow-up, counter-screen for HCV NS3 helicase inhibitor project, biochemical, fluorescence, dose response (AID 2476). A general note: The purpose of a counterscreen is to sort out artefacts and off-target activity.

Consider `Cc1cc(N2C(=O)C(O)=C(C(=O)c3ccc(C)o3)C2c2ccc(OCc3ccccc3)cc2)no1` (configuration not stated), for which the IC50 (usually the concentration that gives 50% inhibition) was more than 79.4 µM.

Take `COc1ccc(C=NNC(=O)c2cc(O)c(O)c(O)c2)cc1COc1ccc(C(=O)OCC(C)C)cc1`: the IC50 is more than 79.4 µM.

For `Cc1ccc(C(=O)C2=C(O)C(=O)N(Cc3ccco3)C2c2cccc(Cl)c2)o1` (configuration not stated), the IC50 was more than 79.4 µM. On to `CCOc1cccc(C2C(C(=O)c3ccc(C)o3)=C(O)C(=O)N2Cc2ccccc2)c1` (configuration not stated), for which the IC50 was more than 79.4 µM. Next, `CCCCCOc1ccc(C2C(C(=O)c3ccc(C)o3)=C(O)C(=O)N2c2cc(C)on2)cc1` (configuration not stated): more than 79.4 µM.

On to `COc1cc(C2C(C(=O)c3ccc(C)o3)=C(O)C(=O)N2c2cc(C)on2)ccc1OCc1ccccc1` (configuration not stated), for which the IC50 is more than 79.4 µM. Consider `COc1cccc(-n2c(SCc3cc(=O)oc4cc(O)c(O)cc34)nc3ccccc3c2=O)c1`, for which the IC50 is more than 79.4 µM.
